Holding throughout (assay): DAPPL (digital affinity profiling via proximity ligation, sequencing); 10 mM Tris-HCl pH 7.5, 50 mM NaCl, 1 mM DTT, 4% glycerol, room temperature, 30 min; GST-TFs on glutathione beads, 16-mer random dsDNA library, 0.1% formaldehyde crosslink after washing; high values mean tight binding
What all share (details): protein: recombinant; tags: N-terminal GST; dsDNA, one strand shown

The target in one assay is T1, FLI1 (Homo sapiens, UniProt Q01543 1-452).
T1 sequence: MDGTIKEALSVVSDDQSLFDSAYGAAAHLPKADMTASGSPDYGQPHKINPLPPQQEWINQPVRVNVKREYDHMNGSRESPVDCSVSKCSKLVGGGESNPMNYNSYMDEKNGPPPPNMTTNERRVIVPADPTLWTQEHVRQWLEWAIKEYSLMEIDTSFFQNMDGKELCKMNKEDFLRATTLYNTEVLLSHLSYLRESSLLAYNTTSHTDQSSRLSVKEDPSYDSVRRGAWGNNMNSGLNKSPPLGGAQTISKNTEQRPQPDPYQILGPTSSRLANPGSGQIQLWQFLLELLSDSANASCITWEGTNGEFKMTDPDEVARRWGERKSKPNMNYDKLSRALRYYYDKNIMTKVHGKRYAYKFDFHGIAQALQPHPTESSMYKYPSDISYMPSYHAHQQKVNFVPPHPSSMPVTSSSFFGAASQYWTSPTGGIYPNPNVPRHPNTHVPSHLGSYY
The procedure, abridged: (§1)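 Human transcription factors carrying a GST fusion were produced in yeast, bound to glutathione beads, tagged with DNA barcodes and pooled together with a tag-only sample. Each pool was held with 200 nmole of a random double-stranded 16-mer DNA library in Tris/NaCl/DTT/glycerol buffer for 30 min at room temperature, then washed, crosslinked in 0.1% formaldehyde, proximity-ligated with BsaI/T4 ligase (1 h, 37 °C), PCR-amplified and sequenced on an Illumina NextSeq500. Binding signal is the read frequency of each hexamer for a given factor divided by its frequency in the tag-only sample.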

The next assay deals with T2, ELK1 (Homo sapiens, UniProt P19419 1-428).
T2 sequence: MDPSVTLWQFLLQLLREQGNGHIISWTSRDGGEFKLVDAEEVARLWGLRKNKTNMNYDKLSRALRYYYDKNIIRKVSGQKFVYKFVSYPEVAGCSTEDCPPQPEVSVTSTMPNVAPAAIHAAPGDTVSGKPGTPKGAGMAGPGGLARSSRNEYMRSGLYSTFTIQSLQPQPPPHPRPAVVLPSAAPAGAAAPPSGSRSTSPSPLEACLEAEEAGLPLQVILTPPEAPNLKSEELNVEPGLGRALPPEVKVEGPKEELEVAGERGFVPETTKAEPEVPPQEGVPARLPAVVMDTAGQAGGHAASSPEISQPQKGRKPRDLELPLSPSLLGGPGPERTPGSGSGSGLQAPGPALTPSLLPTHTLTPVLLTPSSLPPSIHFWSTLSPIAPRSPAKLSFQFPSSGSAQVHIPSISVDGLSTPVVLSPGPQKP
The method in brief: as §1

The target in the next assay is T3, GABPA (Homo sapiens, UniProt Q06546 1-454).
T3 sequence: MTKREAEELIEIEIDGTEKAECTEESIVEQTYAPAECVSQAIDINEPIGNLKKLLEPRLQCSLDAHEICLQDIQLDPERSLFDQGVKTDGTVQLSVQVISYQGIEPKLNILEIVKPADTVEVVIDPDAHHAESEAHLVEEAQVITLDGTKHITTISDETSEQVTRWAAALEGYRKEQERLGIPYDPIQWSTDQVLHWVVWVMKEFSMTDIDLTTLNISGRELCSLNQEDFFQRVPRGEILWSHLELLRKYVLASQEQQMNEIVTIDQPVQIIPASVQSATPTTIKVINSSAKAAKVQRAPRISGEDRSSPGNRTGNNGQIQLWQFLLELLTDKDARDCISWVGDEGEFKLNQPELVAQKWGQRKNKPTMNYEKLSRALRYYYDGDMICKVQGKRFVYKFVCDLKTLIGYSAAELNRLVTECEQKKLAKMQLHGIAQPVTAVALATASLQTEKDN
The method in brief: as §1

For another assay, the target named is T4, ERG (Homo sapiens, UniProt P11308 1-479).
T4 sequence: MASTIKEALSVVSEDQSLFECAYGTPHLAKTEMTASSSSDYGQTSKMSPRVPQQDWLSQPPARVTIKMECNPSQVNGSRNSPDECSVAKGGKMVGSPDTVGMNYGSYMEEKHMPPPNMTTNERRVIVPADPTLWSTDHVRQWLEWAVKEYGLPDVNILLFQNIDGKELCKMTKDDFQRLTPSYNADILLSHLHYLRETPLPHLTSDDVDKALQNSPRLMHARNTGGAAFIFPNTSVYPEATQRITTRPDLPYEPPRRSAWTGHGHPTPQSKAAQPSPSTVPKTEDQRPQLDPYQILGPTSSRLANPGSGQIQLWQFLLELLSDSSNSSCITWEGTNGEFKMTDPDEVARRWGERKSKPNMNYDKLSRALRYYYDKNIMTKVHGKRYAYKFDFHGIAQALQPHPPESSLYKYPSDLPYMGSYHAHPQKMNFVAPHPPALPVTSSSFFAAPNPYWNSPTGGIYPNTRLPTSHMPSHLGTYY
The method in brief:
as §1

A further assay has as its target ELF1 (Homo sapiens, UniProt P32519 1-619). The procedure, abridged: as §1
For another assay, the target named is T5, EHF (Homo sapiens, UniProt Q9NZC4 1-300).
T5 sequence: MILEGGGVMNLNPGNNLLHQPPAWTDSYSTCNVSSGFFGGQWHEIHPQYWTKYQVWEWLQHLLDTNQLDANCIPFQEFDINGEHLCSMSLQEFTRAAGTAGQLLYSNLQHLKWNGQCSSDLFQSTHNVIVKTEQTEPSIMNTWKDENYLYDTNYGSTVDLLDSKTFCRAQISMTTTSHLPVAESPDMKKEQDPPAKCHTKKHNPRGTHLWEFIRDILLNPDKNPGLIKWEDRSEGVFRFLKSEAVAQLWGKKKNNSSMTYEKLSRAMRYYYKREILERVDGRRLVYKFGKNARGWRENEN
The procedure, abridged:
as §1

Another assay concerns the target SPI1 (Homo sapiens, UniProt P17947 1-270). The procedure, abridged:
as §1

A further assay concerns the target SPIB (Homo sapiens, UniProt Q01892 1-262). The method in brief:
as §1

The target of another assay is T6, ELK3 (Homo sapiens, UniProt P41970 1-407).
T6 sequence: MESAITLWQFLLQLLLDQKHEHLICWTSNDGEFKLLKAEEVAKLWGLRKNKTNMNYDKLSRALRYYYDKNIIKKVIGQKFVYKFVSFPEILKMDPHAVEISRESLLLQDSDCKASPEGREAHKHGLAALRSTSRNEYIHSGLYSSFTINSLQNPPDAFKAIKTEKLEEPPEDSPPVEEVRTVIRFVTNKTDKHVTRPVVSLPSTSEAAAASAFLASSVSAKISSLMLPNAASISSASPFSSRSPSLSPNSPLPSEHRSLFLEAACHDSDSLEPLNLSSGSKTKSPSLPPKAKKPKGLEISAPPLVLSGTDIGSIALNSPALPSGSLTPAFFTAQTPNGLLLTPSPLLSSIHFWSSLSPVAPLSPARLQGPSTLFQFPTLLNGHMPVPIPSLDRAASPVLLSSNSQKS
The procedure, abridged: as §1

Chain of SPIB (Q01892 whole entry): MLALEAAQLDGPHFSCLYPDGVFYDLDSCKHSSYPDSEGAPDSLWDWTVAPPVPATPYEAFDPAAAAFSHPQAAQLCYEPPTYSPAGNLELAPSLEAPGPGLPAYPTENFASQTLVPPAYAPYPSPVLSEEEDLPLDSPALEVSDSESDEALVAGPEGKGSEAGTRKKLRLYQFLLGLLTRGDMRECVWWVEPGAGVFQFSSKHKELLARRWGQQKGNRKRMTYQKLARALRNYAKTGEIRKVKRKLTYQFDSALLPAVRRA
Chain of ELF1 (P32519 whole entry): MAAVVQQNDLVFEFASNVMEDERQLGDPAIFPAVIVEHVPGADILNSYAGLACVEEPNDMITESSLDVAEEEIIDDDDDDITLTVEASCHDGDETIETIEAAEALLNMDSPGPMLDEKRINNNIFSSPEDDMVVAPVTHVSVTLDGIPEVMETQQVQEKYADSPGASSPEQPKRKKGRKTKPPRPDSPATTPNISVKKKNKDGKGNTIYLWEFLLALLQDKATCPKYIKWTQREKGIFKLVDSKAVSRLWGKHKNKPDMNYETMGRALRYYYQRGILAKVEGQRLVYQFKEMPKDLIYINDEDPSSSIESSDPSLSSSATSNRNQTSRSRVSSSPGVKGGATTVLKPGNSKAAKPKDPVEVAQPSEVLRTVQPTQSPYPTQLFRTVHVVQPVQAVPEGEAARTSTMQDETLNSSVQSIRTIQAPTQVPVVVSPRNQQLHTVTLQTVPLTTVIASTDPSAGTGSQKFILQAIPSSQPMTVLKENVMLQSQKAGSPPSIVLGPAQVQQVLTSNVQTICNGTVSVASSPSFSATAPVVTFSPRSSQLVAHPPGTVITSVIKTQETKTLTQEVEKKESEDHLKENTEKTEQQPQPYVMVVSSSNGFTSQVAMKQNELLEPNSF

In the case of AATGTC, the binding signal was 1.16 fold enrichment (6-mer frequency, TF over GST control) with FLI1; 1.21 fold enrichment (6-mer frequency, TF over GST control) in the assay with ELK1; 1.23 fold enrichment (6-mer frequency, TF over GST control) with GABPA; 1.27 fold enrichment (6-mer frequency, TF over GST control) with ERG; 1.22 fold enrichment (6-mer frequency, TF over GST control) with ELF1; 1.29 fold enrichment (6-mer frequency, TF over GST control) with EHF. Also, the binding signal with SPI1 was 1.23 fold enrichment (6-mer frequency, TF over GST control); with SPIB it was 1.25 fold enrichment (6-mer frequency, TF over GST control); with ELK3 it was 1.23 fold enrichment (6-mer frequency, TF over GST control).
Take ATTCTA: the binding signal with FLI1 was 1.34 fold enrichment (6-mer frequency, TF over GST control); in the assay with ELK1, 1.21 fold enrichment (6-mer frequency, TF over GST control); with GABPA it was 1.29 fold enrichment (6-mer frequency, TF over GST control); with ERG, 1.23 fold enrichment (6-mer frequency, TF over GST control); with ELF1, 1.3 fold enrichment (6-mer frequency, TF over GST control); in the assay with EHF, 1.21 fold enrichment (6-mer frequency, TF over GST control). The binding signal with SPI1 is 1.23 fold enrichment (6-mer frequency, TF over GST control); with SPIB it was 1.22 fold enrichment (6-mer frequency, TF over GST control); with ELK3, 1.18 fold enrichment (6-mer frequency, TF over GST control).
On to CCTTTA, for which the binding signal with FLI1 is 1.36 fold enrichment (6-mer frequency, TF over GST control); in the assay with ELK1, 1.4 fold enrichment (6-mer frequency, TF over GST control); in the assay with GABPA, 1.37 fold enrichment (6-mer frequency, TF over GST control); in the assay with ERG it was 1.21 fold enrichment (6-mer frequency, TF over GST control); in the assay with ELF1 it was 1.36 fold enrichment (6-mer frequency, TF over GST control); in the assay with EHF, 1.29 fold enrichment (6-mer frequency, TF over GST control). Besides, the binding signal with SPI1 was 1.45 fold enrichment (6-mer frequency, TF over GST control); in the assay with SPIB, 1.3 fold enrichment (6-mer frequency, TF over GST control); with ELK3, 1.21 fold enrichment (6-mer frequency, TF over GST control).
Take TCATTC: the binding signal with FLI1 was 1.27 fold enrichment (6-mer frequency, TF over GST control); with ELK1, 1.22 fold enrichment (6-mer frequency, TF over GST control); with GABPA, 1.26 fold enrichment (6-mer frequency, TF over GST control); in the assay with ERG it was 1.27 fold enrichment (6-mer frequency, TF over GST control); in the assay with ELF1 it was 1.28 fold enrichment (6-mer frequency, TF over GST control); with EHF, 1.17 fold enrichment (6-mer frequency, TF over GST control). Moreover, the binding signal in the assay with SPI1 was 1.24 fold enrichment (6-mer frequency, TF over GST control); in the assay with SPIB, 1.19 fold enrichment (6-mer frequency, TF over GST control); with ELK3, 1.28 fold enrichment (6-mer frequency, TF over GST control).
Consider CTAGGT, for which the binding signal with FLI1 was 1.07 fold enrichment (6-mer frequency, TF over GST control); with ELK1, 1.13 fold enrichment (6-mer frequency, TF over GST control); with GABPA it was 1.05 fold enrichment (6-mer frequency, TF over GST control); with ERG, 1.14 fold enrichment (6-mer frequency, TF over GST control); in the assay with ELF1 it was 1.2 fold enrichment (6-mer frequency, TF over GST control); in the assay with EHF it was 1.09 fold enrichment (6-mer frequency, TF over GST control). In addition, the binding signal in the assay with SPI1 was 1.05 fold enrichment (6-mer frequency, TF over GST control); in the assay with SPIB, 1.13 fold enrichment (6-mer frequency, TF over GST control); in the assay with ELK3 it was 1.13 fold enrichment (6-mer frequency, TF over GST control).
In the case of TCGTTT, the binding signal is 1.13 fold enrichment (6-mer frequency, TF over GST control) with FLI1; 1.21 fold enrichment (6-mer frequency, TF over GST control) in the assay with ELK1; 1.28 fold enrichment (6-mer frequency, TF over GST control) with GABPA; 1.15 fold enrichment (6-mer frequency, TF over GST control) with ERG; 1.15 fold enrichment (6-mer frequency, TF over GST control) in the assay with ELF1; 1.22 fold enrichment (6-mer frequency, TF over GST control) with EHF. Further, the binding signal with SPI1 was 1.2 fold enrichment (6-mer frequency, TF over GST control); with SPIB it was 1.18 fold enrichment (6-mer frequency, TF over GST control); in the assay with ELK3, 1.05 fold enrichment (6-mer frequency, TF over GST control).
For the sequence TGCTCG, the binding signal in the assay with FLI1 is 1.3 fold enrichment (6-mer frequency, TF over GST control); in the assay with ELK1, 1.2 fold enrichment (6-mer frequency, TF over GST control); in the assay with GABPA, 1.21 fold enrichment (6-mer frequency, TF over GST control); with ERG it was 1.17 fold enrichment (6-mer frequency, TF over GST control); in the assay with ELF1, 1.18 fold enrichment (6-mer frequency, TF over GST control); in the assay with EHF, 1.17 fold enrichment (6-mer frequency, TF over GST control). Moreover, the binding signal was 1.35 fold enrichment (6-mer frequency, TF over GST control) with SPI1; 1.27 fold enrichment (6-mer frequency, TF over GST control) in the assay with SPIB; 1.04 fold enrichment (6-mer frequency, TF over GST control) with ELK3.
